Paper PMC7862700, “An all-to-all approach to the identification of sequence-specific readers for epigenetic DNA modifications on cytosine”

What was measured:
Test in all cases: DAPPL (digital affinity profiling via proximity ligation, sequencing); 10 mM Tris-HCl pH 7.5, 50 mM NaCl, 1 mM DTT, 4% glycerol, room temperature, 30 min; GST-TFs on glutathione beads, 16-mer random dsDNA library, 0.1% formaldehyde crosslink after washing; high values mean tight binding
FLI1 = target: T1, FLI1 (Homo sapiens, UniProt Q01543 1-452); details: protein: recombinant; tags: N-terminal GST; dsDNA, one strand shown
T1 sequence: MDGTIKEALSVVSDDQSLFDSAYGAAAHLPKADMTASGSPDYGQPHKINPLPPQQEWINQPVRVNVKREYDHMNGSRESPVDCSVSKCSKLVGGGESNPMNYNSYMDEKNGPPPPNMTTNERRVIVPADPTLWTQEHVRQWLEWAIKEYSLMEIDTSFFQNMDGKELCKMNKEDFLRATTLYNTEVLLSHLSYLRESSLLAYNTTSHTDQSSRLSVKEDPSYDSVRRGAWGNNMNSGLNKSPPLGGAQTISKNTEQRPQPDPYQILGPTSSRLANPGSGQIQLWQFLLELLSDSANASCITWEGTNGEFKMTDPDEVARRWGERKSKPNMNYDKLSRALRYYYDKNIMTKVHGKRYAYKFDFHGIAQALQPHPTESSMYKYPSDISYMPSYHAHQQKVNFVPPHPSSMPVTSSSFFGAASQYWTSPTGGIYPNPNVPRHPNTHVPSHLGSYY
In short: (§1)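 A tag-only sample was pooled with DNA-barcoded human transcription factors that had been expressed in yeast as GST fusions and captured on glutathione beads. The pools were incubated for 30 min at room temperature with 200 nmole of a random double-stranded 16-mer DNA library in Tris/NaCl/DTT/glycerol buffer, then washed, crosslinked with 0.1% formaldehyde, proximity-ligated (BsaI/T4 ligase, 1 h, 37 °C), PCR-amplified and sequenced on an Illumina NextSeq500. Binding signal is each hexamer's read frequency for a factor divided by its frequency for the tag-only sample.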

ELK1 = target: T2, ELK1 (Homo sapiens, UniProt P19419 1-428); details: protein: recombinant; tags: N-terminal GST; dsDNA, one strand shown
T2 sequence: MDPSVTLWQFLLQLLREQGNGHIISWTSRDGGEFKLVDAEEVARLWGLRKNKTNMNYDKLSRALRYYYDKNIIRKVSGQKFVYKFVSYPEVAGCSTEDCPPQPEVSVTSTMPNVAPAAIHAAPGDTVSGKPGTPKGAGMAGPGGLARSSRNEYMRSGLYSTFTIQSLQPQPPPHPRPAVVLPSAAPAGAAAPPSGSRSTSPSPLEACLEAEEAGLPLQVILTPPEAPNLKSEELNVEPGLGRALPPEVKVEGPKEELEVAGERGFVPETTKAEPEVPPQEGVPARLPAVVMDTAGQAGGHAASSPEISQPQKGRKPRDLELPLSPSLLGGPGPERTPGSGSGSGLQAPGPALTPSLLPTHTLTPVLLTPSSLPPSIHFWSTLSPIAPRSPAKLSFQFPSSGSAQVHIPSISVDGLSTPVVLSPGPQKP
In short: as §1

GABPA = target: T3, GABPA (Homo sapiens, UniProt Q06546 1-454); details: protein: recombinant; tags: N-terminal GST; dsDNA, one strand shown
T3 sequence: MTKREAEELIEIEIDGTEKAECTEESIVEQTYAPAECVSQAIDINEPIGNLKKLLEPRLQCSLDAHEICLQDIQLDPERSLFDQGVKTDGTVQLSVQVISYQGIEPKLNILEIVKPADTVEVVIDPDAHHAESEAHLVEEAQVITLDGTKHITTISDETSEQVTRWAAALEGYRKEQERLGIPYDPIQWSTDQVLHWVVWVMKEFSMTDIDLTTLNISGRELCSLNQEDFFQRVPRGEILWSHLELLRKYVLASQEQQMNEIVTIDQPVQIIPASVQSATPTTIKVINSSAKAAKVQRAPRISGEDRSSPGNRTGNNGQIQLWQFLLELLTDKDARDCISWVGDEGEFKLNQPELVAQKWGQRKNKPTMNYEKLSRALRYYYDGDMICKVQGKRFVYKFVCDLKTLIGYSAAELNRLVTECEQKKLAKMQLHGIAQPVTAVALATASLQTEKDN
In short: as §1

ERG = target: T4, ERG (Homo sapiens, UniProt P11308 1-479); details: protein: recombinant; tags: N-terminal GST; dsDNA, one strand shown
T4 sequence: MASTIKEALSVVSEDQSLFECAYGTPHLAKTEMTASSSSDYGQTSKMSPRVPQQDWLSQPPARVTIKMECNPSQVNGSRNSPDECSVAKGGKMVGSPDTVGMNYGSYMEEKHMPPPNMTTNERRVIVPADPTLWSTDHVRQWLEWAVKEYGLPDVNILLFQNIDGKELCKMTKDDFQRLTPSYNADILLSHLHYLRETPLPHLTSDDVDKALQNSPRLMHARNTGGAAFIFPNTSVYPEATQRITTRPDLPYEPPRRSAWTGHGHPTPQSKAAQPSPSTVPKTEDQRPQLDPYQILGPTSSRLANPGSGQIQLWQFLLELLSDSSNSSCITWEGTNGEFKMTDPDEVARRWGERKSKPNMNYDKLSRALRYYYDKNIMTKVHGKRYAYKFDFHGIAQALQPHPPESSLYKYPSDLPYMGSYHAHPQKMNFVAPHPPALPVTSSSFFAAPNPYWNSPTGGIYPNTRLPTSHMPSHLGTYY
In short: as §1

ELF1 = ELF1 (Homo sapiens, UniProt P32519 1-619); details: protein: recombinant; tags: N-terminal GST; dsDNA, one strand shown
Sequence of ELF1 (P32519 whole entry): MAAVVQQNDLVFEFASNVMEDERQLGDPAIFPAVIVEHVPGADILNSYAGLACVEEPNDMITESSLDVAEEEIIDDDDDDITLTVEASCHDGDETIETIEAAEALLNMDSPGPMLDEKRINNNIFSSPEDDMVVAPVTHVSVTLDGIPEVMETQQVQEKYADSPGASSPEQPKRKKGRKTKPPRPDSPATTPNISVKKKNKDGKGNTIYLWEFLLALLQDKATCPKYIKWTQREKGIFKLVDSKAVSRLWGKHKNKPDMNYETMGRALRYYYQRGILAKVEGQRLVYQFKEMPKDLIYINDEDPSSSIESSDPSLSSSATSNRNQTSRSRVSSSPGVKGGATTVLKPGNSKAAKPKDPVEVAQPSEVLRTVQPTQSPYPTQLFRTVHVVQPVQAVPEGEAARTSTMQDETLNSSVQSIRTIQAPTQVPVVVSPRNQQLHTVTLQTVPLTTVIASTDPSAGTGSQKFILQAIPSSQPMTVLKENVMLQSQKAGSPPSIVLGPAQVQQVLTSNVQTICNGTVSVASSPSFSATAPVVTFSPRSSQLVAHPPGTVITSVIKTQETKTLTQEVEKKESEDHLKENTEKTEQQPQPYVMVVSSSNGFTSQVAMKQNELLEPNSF
In short: as §1

EHF = target: T5, EHF (Homo sapiens, UniProt Q9NZC4 1-300); details: protein: recombinant; tags: N-terminal GST; dsDNA, one strand shown
T5 sequence: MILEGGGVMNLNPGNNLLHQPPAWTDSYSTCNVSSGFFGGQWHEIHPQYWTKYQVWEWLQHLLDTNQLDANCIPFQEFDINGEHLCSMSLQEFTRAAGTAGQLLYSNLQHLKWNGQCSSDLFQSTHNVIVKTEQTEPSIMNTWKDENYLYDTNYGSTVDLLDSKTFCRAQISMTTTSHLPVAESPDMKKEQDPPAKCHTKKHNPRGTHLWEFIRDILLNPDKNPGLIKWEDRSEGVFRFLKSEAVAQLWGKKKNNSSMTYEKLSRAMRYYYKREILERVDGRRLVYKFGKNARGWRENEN
In short: as §1

SPI1 = SPI1 (Homo sapiens, UniProt P17947 1-270); details: protein: recombinant; tags: N-terminal GST; dsDNA, one strand shown
In short: as §1

SPIB = SPIB (Homo sapiens, UniProt Q01892 1-262); details: protein: recombinant; tags: N-terminal GST; dsDNA, one strand shown
Sequence of SPIB (Q01892 whole entry): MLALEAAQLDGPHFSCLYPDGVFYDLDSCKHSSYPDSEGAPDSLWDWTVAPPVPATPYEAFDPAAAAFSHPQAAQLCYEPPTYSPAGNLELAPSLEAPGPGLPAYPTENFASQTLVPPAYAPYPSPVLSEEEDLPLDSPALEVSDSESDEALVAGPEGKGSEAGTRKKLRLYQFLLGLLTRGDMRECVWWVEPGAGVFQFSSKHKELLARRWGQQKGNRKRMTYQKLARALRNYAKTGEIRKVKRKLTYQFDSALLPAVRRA
In short: as §1

ELK3 = target: T6, ELK3 (Homo sapiens, UniProt P41970 1-407); details: protein: recombinant; tags: N-terminal GST; dsDNA, one strand shown
T6 sequence: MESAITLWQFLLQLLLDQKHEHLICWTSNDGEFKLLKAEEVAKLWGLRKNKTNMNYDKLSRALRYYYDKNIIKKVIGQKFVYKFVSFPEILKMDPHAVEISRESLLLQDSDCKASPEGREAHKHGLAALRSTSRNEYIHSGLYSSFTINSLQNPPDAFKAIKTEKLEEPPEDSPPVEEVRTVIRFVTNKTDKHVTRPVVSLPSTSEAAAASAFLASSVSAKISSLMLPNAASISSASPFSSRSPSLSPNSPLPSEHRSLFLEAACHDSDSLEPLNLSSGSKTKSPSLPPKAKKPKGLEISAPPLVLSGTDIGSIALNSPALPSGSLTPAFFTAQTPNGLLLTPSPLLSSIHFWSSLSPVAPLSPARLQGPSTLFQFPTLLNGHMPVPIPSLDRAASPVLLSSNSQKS
In short: as §1

FEV = target: T7, FEV (Homo sapiens, UniProt Q99581 1-238); details: protein: recombinant; tags: N-terminal GST; dsDNA, one strand shown
T7 sequence: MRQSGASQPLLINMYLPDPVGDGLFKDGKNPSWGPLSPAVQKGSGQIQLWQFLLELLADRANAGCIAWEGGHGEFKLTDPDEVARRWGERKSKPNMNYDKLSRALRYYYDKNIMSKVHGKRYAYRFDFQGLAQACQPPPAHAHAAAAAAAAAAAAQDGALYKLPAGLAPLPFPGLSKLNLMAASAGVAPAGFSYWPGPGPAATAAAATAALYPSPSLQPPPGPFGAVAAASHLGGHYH
In short: as §1

ETV5 = ETV5 (Homo sapiens, UniProt P41161 1-510); details: protein: recombinant; tags: N-terminal GST; dsDNA, one strand shown
Sequence of ETV5 (P41161 whole entry): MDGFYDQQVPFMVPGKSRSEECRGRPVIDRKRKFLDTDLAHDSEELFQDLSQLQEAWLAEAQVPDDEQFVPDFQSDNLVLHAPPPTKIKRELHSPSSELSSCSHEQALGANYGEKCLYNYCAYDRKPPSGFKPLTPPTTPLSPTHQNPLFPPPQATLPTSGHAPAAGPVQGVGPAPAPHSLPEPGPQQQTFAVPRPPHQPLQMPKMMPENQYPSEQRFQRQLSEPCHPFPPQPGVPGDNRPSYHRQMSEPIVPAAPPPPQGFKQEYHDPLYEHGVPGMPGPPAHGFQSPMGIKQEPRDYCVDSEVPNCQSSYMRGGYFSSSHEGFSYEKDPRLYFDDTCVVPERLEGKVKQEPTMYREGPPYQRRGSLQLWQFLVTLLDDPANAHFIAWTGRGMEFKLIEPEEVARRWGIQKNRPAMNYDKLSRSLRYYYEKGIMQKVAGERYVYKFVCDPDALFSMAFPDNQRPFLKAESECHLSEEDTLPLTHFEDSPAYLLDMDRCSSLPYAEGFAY
In short: as §1

HSF1 = HSF1 (Homo sapiens, UniProt Q00613 1-529); details: protein: recombinant; tags: N-terminal GST; chain copies: 3; dsDNA, one strand shown
Sequence of HSF1 (Q00613 whole entry): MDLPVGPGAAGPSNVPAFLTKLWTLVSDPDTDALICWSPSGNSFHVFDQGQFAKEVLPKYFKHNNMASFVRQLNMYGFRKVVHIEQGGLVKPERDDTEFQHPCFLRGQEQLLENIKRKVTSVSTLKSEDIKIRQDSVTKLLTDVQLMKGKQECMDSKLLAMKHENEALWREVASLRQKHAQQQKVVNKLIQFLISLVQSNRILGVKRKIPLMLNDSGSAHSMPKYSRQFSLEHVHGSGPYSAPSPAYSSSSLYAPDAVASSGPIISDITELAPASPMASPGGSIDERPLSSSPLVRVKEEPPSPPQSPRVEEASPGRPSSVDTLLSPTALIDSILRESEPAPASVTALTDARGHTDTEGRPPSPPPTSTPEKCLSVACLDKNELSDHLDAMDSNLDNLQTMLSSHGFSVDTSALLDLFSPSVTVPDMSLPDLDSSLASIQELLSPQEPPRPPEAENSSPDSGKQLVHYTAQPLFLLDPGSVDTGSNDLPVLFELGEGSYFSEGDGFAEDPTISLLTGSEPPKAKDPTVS
In short: as §1

SPIC = target: T8, SPIC (Homo sapiens, UniProt Q8N5J4 1-248); details: protein: recombinant; tags: N-terminal GST; dsDNA, one strand shown
T8 sequence: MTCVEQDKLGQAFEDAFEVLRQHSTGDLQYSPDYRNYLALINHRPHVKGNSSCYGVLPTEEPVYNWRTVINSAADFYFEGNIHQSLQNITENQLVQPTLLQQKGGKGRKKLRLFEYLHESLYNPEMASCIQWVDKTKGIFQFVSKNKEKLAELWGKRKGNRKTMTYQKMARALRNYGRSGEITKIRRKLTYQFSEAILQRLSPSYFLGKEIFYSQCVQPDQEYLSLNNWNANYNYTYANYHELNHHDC
In short: as §1

ELF4 = ELF4 (Homo sapiens, UniProt Q99607 1-663); details: protein: recombinant; tags: N-terminal GST; dsDNA, one strand shown
Sequence of ELF4 (Q99607 whole entry): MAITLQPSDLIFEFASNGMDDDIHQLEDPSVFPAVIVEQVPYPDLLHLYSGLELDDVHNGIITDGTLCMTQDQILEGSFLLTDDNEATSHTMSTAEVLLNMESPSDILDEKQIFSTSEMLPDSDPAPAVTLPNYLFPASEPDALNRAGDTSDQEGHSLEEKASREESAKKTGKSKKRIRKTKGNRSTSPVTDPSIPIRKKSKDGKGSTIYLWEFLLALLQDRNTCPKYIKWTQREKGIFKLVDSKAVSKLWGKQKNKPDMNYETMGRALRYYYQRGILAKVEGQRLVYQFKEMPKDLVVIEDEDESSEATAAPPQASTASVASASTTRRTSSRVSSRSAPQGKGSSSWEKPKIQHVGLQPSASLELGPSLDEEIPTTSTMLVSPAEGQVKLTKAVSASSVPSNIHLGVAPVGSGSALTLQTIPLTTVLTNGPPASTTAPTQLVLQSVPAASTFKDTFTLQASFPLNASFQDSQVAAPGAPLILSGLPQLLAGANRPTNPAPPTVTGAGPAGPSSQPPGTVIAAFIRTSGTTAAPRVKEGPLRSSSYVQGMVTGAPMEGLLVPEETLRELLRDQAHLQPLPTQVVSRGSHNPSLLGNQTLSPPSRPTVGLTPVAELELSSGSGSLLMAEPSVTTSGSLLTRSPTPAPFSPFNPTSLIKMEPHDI
In short: as §1

ELK4 = target: T9, ELK4 (Homo sapiens, UniProt P28324-2 1-405); details: protein: recombinant; tags: N-terminal GST; dsDNA, one strand shown
T9 sequence: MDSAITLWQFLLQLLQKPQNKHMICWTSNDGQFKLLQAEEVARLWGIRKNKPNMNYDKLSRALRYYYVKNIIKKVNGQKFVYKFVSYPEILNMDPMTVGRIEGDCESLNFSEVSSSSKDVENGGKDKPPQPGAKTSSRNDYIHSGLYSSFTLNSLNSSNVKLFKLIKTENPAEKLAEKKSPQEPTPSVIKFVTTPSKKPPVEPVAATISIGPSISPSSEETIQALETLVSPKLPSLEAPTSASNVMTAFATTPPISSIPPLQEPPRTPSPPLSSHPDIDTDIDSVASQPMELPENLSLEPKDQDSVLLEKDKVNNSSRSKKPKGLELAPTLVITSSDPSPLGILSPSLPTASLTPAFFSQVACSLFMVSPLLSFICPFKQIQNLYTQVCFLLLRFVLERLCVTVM
In short: as §1

ETV2 = target: T10, ETV2 (Homo sapiens, UniProt O00321 1-342); details: protein: recombinant; tags: N-terminal GST; dsDNA, one strand shown
T10 sequence: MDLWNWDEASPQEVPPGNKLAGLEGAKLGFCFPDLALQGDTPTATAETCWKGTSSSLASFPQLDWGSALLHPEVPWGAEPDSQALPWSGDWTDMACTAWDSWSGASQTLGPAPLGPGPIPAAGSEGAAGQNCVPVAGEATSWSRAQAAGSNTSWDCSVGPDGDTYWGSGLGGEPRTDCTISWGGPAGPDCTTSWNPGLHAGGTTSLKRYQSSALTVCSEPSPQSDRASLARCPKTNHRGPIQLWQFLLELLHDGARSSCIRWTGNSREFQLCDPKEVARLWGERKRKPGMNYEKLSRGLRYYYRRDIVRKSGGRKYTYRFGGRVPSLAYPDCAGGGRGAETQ
In short: as §1

ELF3 = target: T11, ELF3 (Homo sapiens, UniProt P78545 1-371); details: protein: recombinant; tags: N-terminal GST; dsDNA, one strand shown
T11 sequence: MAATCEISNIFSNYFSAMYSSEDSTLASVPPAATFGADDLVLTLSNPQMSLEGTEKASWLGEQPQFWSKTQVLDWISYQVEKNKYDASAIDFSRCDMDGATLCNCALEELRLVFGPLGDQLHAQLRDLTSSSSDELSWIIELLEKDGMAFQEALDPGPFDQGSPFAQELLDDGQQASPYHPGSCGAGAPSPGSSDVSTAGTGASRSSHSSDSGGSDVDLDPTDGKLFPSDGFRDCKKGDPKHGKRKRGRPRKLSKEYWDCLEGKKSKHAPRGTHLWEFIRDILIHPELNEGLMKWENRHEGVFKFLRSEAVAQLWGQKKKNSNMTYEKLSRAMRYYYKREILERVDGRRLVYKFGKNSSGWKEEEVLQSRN
In short: as §1

CRX = CRX (Homo sapiens, UniProt O43186 1-299); details: protein: recombinant; tags: N-terminal GST; dsDNA, one strand shown
Sequence of CRX (O43186 whole entry): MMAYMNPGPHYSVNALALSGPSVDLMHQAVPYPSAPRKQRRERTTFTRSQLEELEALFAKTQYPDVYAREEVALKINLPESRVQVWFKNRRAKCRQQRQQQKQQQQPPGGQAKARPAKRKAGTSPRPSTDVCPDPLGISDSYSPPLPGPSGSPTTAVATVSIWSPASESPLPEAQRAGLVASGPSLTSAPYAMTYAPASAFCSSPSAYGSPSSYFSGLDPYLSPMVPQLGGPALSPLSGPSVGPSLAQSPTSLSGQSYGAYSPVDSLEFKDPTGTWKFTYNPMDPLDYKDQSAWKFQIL
In short: as §1

ETV1 = ETV1 (Homo sapiens, UniProt P50549 1-477); details: protein: recombinant; tags: N-terminal GST; dsDNA, one strand shown
Sequence of ETV1 (P50549 whole entry): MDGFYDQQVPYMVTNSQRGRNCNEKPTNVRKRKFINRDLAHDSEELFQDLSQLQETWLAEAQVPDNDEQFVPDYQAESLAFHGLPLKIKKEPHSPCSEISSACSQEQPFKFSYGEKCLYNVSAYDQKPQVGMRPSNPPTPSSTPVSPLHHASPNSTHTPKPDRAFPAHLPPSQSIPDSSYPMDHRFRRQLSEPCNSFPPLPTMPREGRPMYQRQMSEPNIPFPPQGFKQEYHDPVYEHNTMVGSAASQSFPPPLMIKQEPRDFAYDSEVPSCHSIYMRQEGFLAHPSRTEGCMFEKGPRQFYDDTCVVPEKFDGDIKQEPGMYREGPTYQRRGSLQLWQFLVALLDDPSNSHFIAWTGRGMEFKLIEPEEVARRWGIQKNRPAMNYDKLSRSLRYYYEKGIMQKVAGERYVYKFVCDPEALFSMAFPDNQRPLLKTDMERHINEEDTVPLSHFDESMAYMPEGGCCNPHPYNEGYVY
In short: as §1

## CTATAT
FLI1
  binding signal: 1.38 fold enrichment (6-mer frequency, TF over GST control)
ELK1
  binding signal: 1.42 fold enrichment (6-mer frequency, TF over GST control)
GABPA
  binding signal: 1.35 fold enrichment (6-mer frequency, TF over GST control)
ERG
  binding signal: 1.34 fold enrichment (6-mer frequency, TF over GST control)
ELF1
  binding signal: 1.5 fold enrichment (6-mer frequency, TF over GST control)
EHF
  binding signal: 1.42 fold enrichment (6-mer frequency, TF over GST control)
SPI1
  binding signal: 1.32 fold enrichment (6-mer frequency, TF over GST control)
SPIB
  binding signal: 1.47 fold enrichment (6-mer frequency, TF over GST control)
ELK3
  binding signal: 1.47 fold enrichment (6-mer frequency, TF over GST control)
FEV
  binding signal: 1.44 fold enrichment (6-mer frequency, TF over GST control)
ETV5
  binding signal: 1.41 fold enrichment (6-mer frequency, TF over GST control)
HSF1
  binding signal: 1.23 fold enrichment (6-mer frequency, TF over GST control)
SPIC
  binding signal: 1.47 fold enrichment (6-mer frequency, TF over GST control)
ELF4
  binding signal: 1.41 fold enrichment (6-mer frequency, TF over GST control)
ELK4
  binding signal: 1.71 fold enrichment (6-mer frequency, TF over GST control)
ETV2
  binding signal: 1.22 fold enrichment (6-mer frequency, TF over GST control)
ELF3
  binding signal: 1.33 fold enrichment (6-mer frequency, TF over GST control)
CRX
  binding signal: 1.3 fold enrichment (6-mer frequency, TF over GST control)
ETV1
  binding signal: 1.39 fold enrichment (6-mer frequency, TF over GST control)
